# High-throughput results from PubChem.
# HT1080-NT tox = kills 2HG-producing HT-1080-NT fibrosarcoma cells. HT-1080-NT fibrosarcoma viability, CellTiter-Glo ATP luminescence, 48 h. Potency, µM (top dose mostly 46.1 µM), actives largely listed as cytotoxic. 360,000 tested, 1.6% active. AID 686970;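 further: NT is the 2HG producing partner of a matched IDH1 knockdown line; nearly all actives have a fitted effect of over 55% in size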
#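 HT-1080-NT; 750 cells/well; 5% FBS RPMI; 48 h compound, 37 degrees C; CellTiter-Glo luminescence; curve fitting and curve-class assignment.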
# KB-V1 cytotox = kills drug-selected multidrug resistant KB-V1 cells; AID 1347076; KB-V1 MDR cells viability, CellTiter-Glo, 72 h; Potency, µM (doses to about 46.1 µM), usual class: cytotoxic; 400,000 tested, 3.4% active; further: nearly all actives have a fitted effect of over 60% in size
#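 Drug-selected KB-V1 cells, grown in DMEM lacking phenol red with 10% FBS, receive compound titrations; after three days at 37 degrees C, surviving cell ATP is quantified by CellTiter-Glo luminescence and responses normalized and curve-fitted.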
# DT40 TDP1 CPT = DT40-hTDP1 cell growth loss with CPT; chicken DT40 Tdp1-/-;hTDP1 cells + 20 nM CPT, ATP luminescence, 48 h; Potency, µM (titrated, usually from 46.2 µM), hits mostly inhibitors; 420,000 tested, 12% active; AID 686979; further: nearly all actives have a fitted effect of over 55% in size
#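 Cell growth measured by CellTiter-Glo luminescence after a minimum 48 h, 37 C compound exposure with 20 nM CPT in Tdp1-knockout DT40 cells stably expressing hTDP1, seeded 400/well; qHTS titration format.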
# KB-3-1 cytotox = KB-3-1 parental cell cytotoxicity; KB-3-1 viability, CellTiter-Glo ATP luminescence, 72 h; Potency, µM (series often up to 46.1 µM), hits mostly cytotoxic; 400,000 tested, 1.4% active; further: nearly all actives have a fitted effect of over 60% in size
#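 Luminescent ATP read-out (CellTiter-Glo) measures survival of drug-naive KB-3-1 cells after 72 h compound exposure at 37 °C. Titration series was screened from lowest to highest concentration, with DMSO vehicle plates as background controls.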
# TDP1 cell noCPT = qHTS for Inhibitors of human tyrosyl-DNA phosphodiesterase 1 (TDP1): qHTS in cells in absence of CPT | 420,000 tested, 15% active | AID 686978, 2013 | Potency, µM (titrated, usually from 46.2 µM), most hits filed as inhibitors | DT40 Tdp1-/- hTDP1 cells, no CPT, ATP luminescence, 48 h; further: nearly all actives have a fitted effect of over 55% in size
#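 Readout: luminescence from CellTiter-Glo after 30 min in the dark at RT. Cells: DT40 Tdp1-/- with stable hTDP1, 400/well. Exposure: compounds alone, ≥48 hr, 37 °C.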
# HT1080 IDH1KD tx = kills HT-1080 cells with IDH1 knockdown; HT-1080 IDH1 knockdown viability, ATP luminescence, 48 h; Potency, µM (titrated, usually from 46.1 µM), actives largely listed as cytotoxic; 360,000 tested, 2% active; AID 686971
#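 Viability of IDH1-knockdown HT-1080 fibrosarcoma cells was assessed by CellTiter-Glo after 48 h at 37 °C with titrated compound; concentration-effect curves were classified by fit quality and response size.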
# Hits are given with their value; . = inactive; ? = inconclusive; / = no result shown; [ ] = remark or other dose. A selection: hits, their analogues and other compounds. The true share with any hit is near 19%. The call rests on the fitted dose curve; in most records, active means well fitted curve in the direction sought with a large enough effect; inconclusive means small, poorly fitted or top-dose-only effect, or another doubt; inactive means no such curve, though single readings can be large; an effect the other way counts as inactive or inconclusive.
SMILES,HT1080-NT tox,KB-V1 cytotox,DT40 TDP1 CPT,KB-3-1 cytotox,TDP1 cell noCPT,HT1080 IDH1KD tx
CCC(=O)N=c1sc2cc([N+](=O)[O-])ccc2n1CCOC,.,.,.,.,?,.
COc1ccc(OC)c(-c2cc(C3CCN(c4cc(Cl)nc(N)n4)CC3)[nH]n2)c1,.,3.26µM,13µM,7.31µM,20.6µM,?
Cc1ccc(S(=O)(=O)N2CCN(C(=O)c3cc(-c4cccs4)nn3-c3ccccc3)CC2)cc1,.,4.6µM,13µM,.,18µM,.
NC(=S)n1[nH]c(-c2ccc([N+](=O)[O-])cc2)c(N=Nc2cccc(Cl)c2)c1=O,?,?,8.2µM,21µM,6.5µM,?
COc1cc2ccccc2cc1C(=O)Nc1ccc2oc(-c3ccccc3)nc2c1,/,.,16µM,.,16µM,/
CC(C)(C)C(=O)Nc1ccc(Cl)c(-c2nc3ccccc3[nH]2)c1,/,.,?,.,?,/
Cc1ccc(CNC(=O)C2CCCCN2S(=O)(=O)c2ccc(F)cc2)cc1 (centres undefined),/,?,13µM,.,25.9µM,/
O=C(CSCc1ccc(Cl)cc1)Nc1cc([N+](=O)[O-])ccc1O,?,.,?,.,18.4µM,?
Cc1ccc(C(=O)c2cn(Cc3ccccc3F)c3cc4c(cc3c2=O)OCCO4)cc1,/,.,?,.,?,/
S=c1[nH]cc(-c2ccccc2)n1-c1ccccc1Cl,.,13µM,?,.,?,.
CC(OC(=O)c1ccc2c(=O)n3c(nc2c1)CCCCC3)C(N)=O (centres undefined),.,.,.,?,.,.
Cc1ccc(C)c(NC(=O)C2CCCN(S(=O)(=O)c3cccc4nsnc34)C2)c1 (centres undefined),/,.,.,.,26µM,/
O=C1[C@H]2[C@@H](c3ccccc3)N[C@]3(CCCN(Cc4ccc(C(F)(F)F)cc4)C3=O)[C@H]2C(=O)N1Cc1ccccc1,?,.,18µM,.,?,?
CC(C)NC(=O)C1CCN(C(=O)c2cnn(-c3ccccc3)c2-n2cccc2)CC1,/,.,.,.,.,/
Cn1nc(C(=O)Nc2cccnc2)c2ccccc2c1=O,.,.,?,.,?,.
Cc1ccccc1C1(CC(=O)N2CCCCC2C)CC(=O)N(Cc2cccnc2)C1=O (centres undefined),/,/,.[9.04 µM],/,?,/
C[C@@H]1CN([C@@H](C)CO)C(=O)CCCn2nncc2CO[C@H]1CN(C)Cc1ccc(Oc2ccccc2)cc1,.,.,?,.,16.4µM,.
CCn1c(C)c(/C=N/Nc2nc3ccccc3s2)c2ccccc21,3.5µM,.,18µM,.,18µM,8.9µM
COc1ccc(CCNC(=O)CCC(=O)N2CC(C)Oc3ccc(Cl)cc32)cc1OC (centres undefined),.,.,18.4µM,.,?,.
O=[N+]([O-])c1ccc(C=NN2CCCCCC2)cc1,.,.,?,.,18µM,.
COc1ccc(Cl)cc1NC(=O)CSc1nc2ccccc2nc1N1CCCCC1,/,?,?,.,21µM,/
CCN1C(=O)[C@H]2[C@@H](c3ccc(OC)cc3)N[C@]3(CCCN(Cc4ccc(Cl)cc4)C3=O)[C@H]2C1=O,.,?,?,.,?,.
Cc1sc2ncnc(NCCN3CCOCC3)c2c1C,.,16µM,13µM,.,18µM,.
O=C(COc1ccccc1Cl)Nc1cnn(Cc2ccccc2)c1,.,?,.,.,?,.
Cc1cc(C)c(CN2CCN(Cc3ccc(C)o3)C(CCO)C2)c(-n2cccn2)c1 (centres undefined),?,?,?,.,23µM,?
SMILES,HT1080-NT tox,KB-V1 cytotox,DT40 TDP1 CPT,KB-3-1 cytotox,TDP1 cell noCPT,HT1080 IDH1KD tx
COc1cccc(CNC(=O)C2CCN(S(=O)(=O)N3CCCC3)CC2)c1,.,.,.,.,.,.
Cc1cc(C)cc(CC(=O)N2CCC2(C)C(=O)NS(=O)(=O)c2cccc(F)c2)c1 (centres undefined),.,.,.,.,.,.
COc1cccc(-n2cc(C(=O)NC(C)C)c3ccccc3c2=O)c1,.,.,.,.,.,.
Cc1cccc(N2CCN(C(c3ccncc3)c3nnnn3C(C)(C)C)CC2)c1C (centres undefined),.,.,.,.,18µM,.
C[C@H](CO)N1C[C@H](C)[C@@H](CN(C)S(=O)(=O)c2ccc3ccccc3c2)OCc2cnnn2CCCC1=O,.,.,.,.,?,.
Cc1ccc(NCc2nnc(SCC(=O)N(Cc3ccccc3)C(C)(C)C)o2)c(C)c1,?,?,?,.,?,?
CCCNc1nc2c(c(=O)n(C)c(=O)n2C)n1CC(O)COc1ccccc1 (centres undefined),/,9.2µM,/,.,/,/
Clc1ccc2c(c1)C(c1cccs1)=NNC(c1cccnc1)=N2,.,.,.,.,?,.
O=C1C=CC(=O)c2c(O)c(CO)c(CO)c(O)c21,.,.,2.1µM,.,2.9µM,.
Cc1ccc(S(=O)(=O)N2CCCCC2)cc1NC(=O)CCCOc1ccccc1,.,.,?,?,21µM,.
O=C(O)c1cccc(CN2C(=O)S/C(=C/c3cccc([N+](=O)[O-])c3)C2=O)c1,?,.,?,.,?,16.4µM
C#CCn1cc(Cl)cc(C(=O)Nc2ccccc2)c1=O,.,.,.,.,.,.
Fc1ccc(-c2nnc(-c3ccc4ccccc4c3)o2)cc1,.,.,.,.,.,.
O=C1N(Cc2ccccc2)c2ccccc2C12OCCO2,.,.,.,.,.,.
NS(=O)(=O)c1ccc(CNC(=O)CSc2nc3ccc(Cl)cc3[nH]2)cc1,.,.,.,.,.,.
CCOC(=O)c1ccc(N=Cc2nc(-c3ccccc3)oc2OC(C)=O)cc1,.,.,9.2µM,.,6.5µM,.
CCc1nc(N)c(C#N)c(-c2ccccc2OC)c1C,.,?,13µM,.,.,.[9.24 µM]
